Experimental data taken from PubChem BioAssay (NCATS).
Results filed as inconclusive are left out. Activity calls are given as the source filed them. Calls follow the shape of the dose curve; as a rule, active = well fitted inhibition curve with a large enough effect; inconclusive = small, poorly fitted or top-dose-only effect; inactive = flat fitted curve, though single readings scatter.

system: CP266; assay: qHTS profiling for inhibitors of Plasmodium falciparum proliferation (AID 504749);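 also: 0% = DMSO vehicle and full inhibition = artemisinin control; nearly all actives have a fitted effect of over 60% in size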; conditions: P. falciparum in erythrocytes, SYBR Green DNA, 72 h; series mostly up to 28.7 µM; activity, negative = inhibition: at the top concentration
Procedure, shortened: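 SYBR Green fluorescence of parasite DNA, read after lysis and overnight dark incubation, measured growth over 72 h in erythrocyte culture at 0.3% parasitemia and 2.5% hematocrit. Data normalised to DMSO and 0.29 uM artemisinin, with plate-drift correction.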

SMILES	activity, negative = inhibition
O=C1[C@H]2CCCC[C@H]2C(=O)N1CCCCN1CCN(c2nsc3ccccc23)CC1	-0.8% (inactive)
O=C1OCCN1/N=C/c1ccc([N+](=O)[O-])o1	-4.35% (inactive)
CC(=O)OCC(=O)[C@@]1(OC(C)=O)[C@@H](C)C[C@H]2[C@@H]3C[C@H](F)C4=CC(=O)C=C[C@]4(C)[C@@]3(F)[C@@H](O)C[C@@]21C	2.87% (inactive)
CN=C(NC#N)Nc1ccc(C2=NNC(=O)CC2C)cc1 (stereo not drawn)	-6.35% (inactive)
CCCOC(C(=O)OC1CCN(C)CC1)(c1ccccc1)c1ccccc1	-11.6% (inactive)
CN(C(=O)CN(CCO)CC(=O)N(C)C(C)(C)Cc1ccccc1)C(C)(C)Cc1ccccc1	2.76% [at 12.8 µM] (inactive)
CCN(CCCc1ccccc1)CCCc1ccccc1	-21.1% [at 12.8 µM] (inactive)
C=C(CC)C(=O)c1ccc(OCC(=O)O)c(Cl)c1Cl	1.34% (inactive)
CCOc1ccc(Cc2nccc3cc(OCC)c(OCC)cc23)cc1OCC	-8.03% [at 12.8 µM] (inactive)
CC(=O)N/N=C/c1ccc([N+](=O)[O-])o1	-8.57% (inactive)
Cc1cccc(C)c1NC(=O)CN1CCN(CCCC(c2ccc(F)cc2)c2ccc(F)cc2)CC1	-11.4% [at 12.8 µM] (inactive)
CCCCCCCCCCOCC(O)CN (stereo not drawn)	-21.9% (inactive)
CN1CCN(C(c2ccccc2)c2ccccc2)CC1	-12.5% [at 12.8 µM] (inactive)
CCN1CCC[C@H]1CNC(=O)c1c(OC)ccc(Br)c1OC	-17.2% (inactive)
Oc1ccc(Cl)c2cccnc12	-10.4% (inactive)
CCN(CC)CCNC(=O)COc1ccc(Cl)cc1	-23.4% (inactive)
COC(=O)[C@H]1[C@H]2C[C@H]3c4[nH]c5ccccc5c4CCN3C[C@H]2CC[C@@H]1O	2.64% (inactive)
CCN1CCN(c2cc3c(cc2F)c(=O)c(C(=O)O)cn3C2CC2)CC1	1.49% (inactive)
